High-throughput results (PubChem)
Compounds with a hit are over-represented: about 27% of the library has one in this group of screens.
CYP2C19 inh: blockers of cytochrome P450 2C19 activity – biochemical, luminescence, ADME assay, primary screen. CYP2C19 Supersomes, luciferin-H EGE luminescence, 30 min. 96,000 tested, 21% active. inhibition, % at 5 µM. P33261;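 active = CYP2C19 inhibition above a set limit at 5 µM in the primary screen, cut at about 50% in these data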
Target sequence (P33261 whole entry, looked up): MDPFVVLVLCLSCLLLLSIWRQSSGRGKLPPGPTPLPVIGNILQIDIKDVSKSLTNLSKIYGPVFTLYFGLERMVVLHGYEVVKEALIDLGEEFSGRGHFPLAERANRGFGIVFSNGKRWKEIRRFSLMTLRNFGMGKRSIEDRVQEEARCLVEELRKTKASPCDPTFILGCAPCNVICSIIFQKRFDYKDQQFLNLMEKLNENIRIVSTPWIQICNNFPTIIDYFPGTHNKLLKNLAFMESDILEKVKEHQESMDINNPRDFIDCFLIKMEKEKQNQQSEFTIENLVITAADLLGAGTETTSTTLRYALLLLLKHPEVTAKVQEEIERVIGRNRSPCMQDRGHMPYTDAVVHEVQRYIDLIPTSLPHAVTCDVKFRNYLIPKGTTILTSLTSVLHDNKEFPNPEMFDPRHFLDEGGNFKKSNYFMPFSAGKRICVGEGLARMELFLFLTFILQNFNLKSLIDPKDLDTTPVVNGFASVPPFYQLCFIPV
CYP2C19 activ: human CYP2C19 activators, primary screen, biochemical, luminescence; Cytochrome P450 2C19 (Homo sapiens), P33261; recombinant CYP2C19, luciferin-H EGE luminescence; active compounds read high; 0 = fully inhibited enzyme, 1 = untreated enzyme; activation factor at 5 µM; 96,000 tested, under 10 active;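 active = activation factor of at least 2 at 5 µM in the primary screen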
CYP2C9 inh: blockers of cytochrome P450 2C9 activity – biochemical, luminescence, ADME assay, primary screen. P11712. CYP2C9 Supersomes, luciferin-H conversion. inhibition, % at 5 µM. 96,000 tested, 20% active. AID 777, 2007;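 active = blocking of liver enzyme CYP2C9 beyond about 50% at 5 µM, limit read from the data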
CYP2C9 activ: human CYP2C9 activators, primary screen, biochemical, luminescence; Cytochrome P450 2C9 (Homo sapiens), P11712; recombinant CYP2C9, luciferin-H conversion; active compounds read high; factor 1 = untreated enzyme, 0 = blocked; activation factor at 5 µM; 96,000 tested, 1.4% active;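 active = activation factor of 2 or more for CYP2C9 at a 5 µM dose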
Cav32 inh: Cav3.2 calcium influx blockers – cell-based, Fluo-4 calcium fluorescence, FDSS, MLSMR library, primary screen. 100,000 tested, 4% active. Cav3.2-expressing cells; active compounds read low. B-score at 10 µM. Voltage-dependent T-type calcium channel subunit alpha-1H (Homo sapiens), O95180;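 active = single-dose well whose peak fluorescence ratio is a statistical outlier from its plate by either plate-standardised score or position-corrected B-score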
Of the large screens only hits and unclear results are named; the others gave an inactive call.

O=C(CSc1nc(-c2ccco2)cc(C(F)(F)F)n1)NC1CCCC1	CYP2C19 inh 82, CYP2C9 inh 94
CCS(=O)(=O)NCc1ccc2c(c1)cc(C)n2C	CYP2C19 inh 54.2, CYP2C9 inh 59.9
CCCCOc1nc2ccccc2nc1C(C#N)C(=O)NC1CCCCC1 (stereo not given)	none (no result: Cav32 inh)
O=c1c2ccccc2c(-c2ccccc2)nn1-c1cc(Cl)ccc1[N+](=O)[O-]	CYP2C19 inh 61, Cav32 inh -6.9
CCCCCCC1CC(CSC(=N)N)OC1=O (stereo not given)	CYP2C19 inh 79
C=CCn1c(SCC(=O)N2CCN(c3ccc(F)cc3)CC2)nnc1-c1cccs1	CYP2C19 inh 65.0
CCOC(=O)C1=C(C)NC2=C(C(=O)CCC2)C1c1ccc(N(C)C)cc1 (stereo not given)	none
Cc1ccc(/C=C(/C#N)C(=O)NC(=O)Oc2ccccc2)cc1	none
O=c1c2[nH]c3ccccc3c2ncn1Cc1ccncc1	none
COC(=O)C1=C(C(=O)OC)[C@@H]2Nc3ccccc3[C@@]23C[C@@H](C(=O)OC)N(C(=O)CC(C)C)C3=N1	none (no result: CYP2C19 inh, CYP2C19 activ, CYP2C9 inh, CYP2C9 activ)
CCCc1cc(=O)[nH]c(-n2[nH]c3c(c2=O)CCCC3)n1	none (no result: Cav32 inh)
O=C(CSc1nnc(Cc2cccs2)n1C1CCCCC1)N1CCCc2ccccc21	Cav32 inh -7.17
Cc1cc2nc(N)sc2cc1[N+](=O)[O-]	none
O=C1CCc2cc(S(=O)(=O)N3CCCC3C(=O)NC3CCCCCCC3)ccc2N1 (stereo not given)	CYP2C9 inh 80.7
CC(C)OC(=O)/C(=C\c1ccc2c(c1)c1ccccc1n2C)NC(=O)c1ccccc1	CYP2C9 inh 76
CCOC(=O)c1c(C)[nH]c2cc(Br)c(OC)cc12	none
CSC(=O)CC(=O)NC(=O)c1ccccc1	none
N#Cc1c(NCCO)nc(NCc2ccccc2)c2c1CCN(Cc1ccccc1)C2	CYP2C9 inh 94, Cav32 inh -3.6
CCOc1cc(S(=O)(=O)Nc2ccc(Cl)cn2)ccc1F	CYP2C9 inh 96
O=C(O)CCN1C(=O)c2ccccc2C1=O	none
COc1ccc(COC[C@H](C)[C@H](O)[C@@H](C)[C@H]2OC(=O)[C@@H]2C)cc1	none (no result: CYP2C19 inh, CYP2C19 activ, CYP2C9 inh, CYP2C9 activ)
CCCS(=O)(=O)c1c(S(=O)(=O)CCC)c2c3ccccc3ccn2c1C(N)=O	none
COC(=O)[C@@]1(Cc2ccc(F)cc2)[C@H]2c3cc(C(=O)N(C)C)n(Cc4ccccn4)c3C[C@H]2CN1C(=O)c1ccccc1	none (no result: CYP2C19 inh, CYP2C19 activ, CYP2C9 inh, CYP2C9 activ)
CCCCCn1c(Sc2ncccn2)nc2c1c(=O)[nH]c(=O)n2C	none (no result: CYP2C19 inh, CYP2C19 activ, CYP2C9 inh, CYP2C9 activ)
N#CC1=C(SCC(=O)NC23CC4CC(CC(C4)C2)C3)NC(=O)C(C#N)C12CCCCC2 (stereo not given)	Cav32 inh -3.21 (no result: CYP2C19 inh, CYP2C19 activ, CYP2C9 inh, CYP2C9 activ)
COc1ccc(-c2nc(N)ncc2-c2csc(C)n2)c(O)c1	CYP2C19 inh 87
CCc1ccc(/C=N/NC(=O)c2cc(-c3ccccc3OC)nc3ccccc23)s1	CYP2C19 inh 66.3, CYP2C9 inh 94.2
Cc1n[nH]c(=S)n1/N=C/c1ccc(OCc2ccc(Cl)cc2)cc1	none
COc1cccc(/C=N/n2c(SC)nnc2-c2ccccc2)c1OC	CYP2C19 inh 91, CYP2C9 inh 91
O=C(O)CSCC(=O)Nc1ccc(C2CCCCC2)cc1	CYP2C9 inh 64.3
Cc1ccc(S(=O)(=O)NC(=O)Nc2ccc(Cl)cn2)cc1	none
COc1ccc(CC(=O)NC2CCN(CC(=O)Nc3ccc4c(c3)OCCO4)CC2)cc1OC	none
CCOC(=O)Cc1csc(NC(=O)C2CCCN(S(=O)(=O)c3cnc[nH]3)C2)n1 (stereo not given)	none
CCOC(=O)N1CCN(Cc2ccccc2Cl)CC1	none
O=C(COc1ccc(S(=O)(=O)N2CCCC2)cc1Cl)NCc1ccco1	CYP2C9 inh 85
CCc1cc2c(=O)n(-c3ccccc3)c(=S)[nH]c2s1	none
O=C(Cn1nnc2c(cnn2-c2ccc(F)cc2)c1=O)OC1CCCCC1	CYP2C19 inh 62.5
O=c1ccc2c(o1)/C(=C/C=C(Cl)Cl)CCC2	none
COC(=O)c1c(NC(=O)c2ccco2)sc(C(=O)N(C)C)c1C	none (no result: CYP2C19 inh, CYP2C19 activ, CYP2C9 inh, CYP2C9 activ)
CCCc1nc2ccccc2c(=O)n1-c1c(C)n(C)n(-c2ccccc2)c1=O	none
CCCS(=O)(=O)N1CCCC(C(=O)NCCCOC(C)C)C1 (stereo not given)	none
CCSc1nc2ccccc2n1Cc1ccccc1F	Cav32 inh -5 (no result: CYP2C19 inh, CYP2C19 activ, CYP2C9 inh, CYP2C9 activ)
